The whole screen tested about 330,000 compounds, of which about 560 (0.17%) were called active. Not shown: some 1% with an inconclusive outcome. This excerpt belongs to a sample that is enriched for actives. Values without a mark were called inactive. Calls follow the shape of the dose curve; as a rule, active = well fitted inhibition curve with a large enough effect; inconclusive = small, poorly fitted or top-dose-only effect, or effect the other way; inactive = flat fitted curve, though single readings scatter.
target: ATP-dependent 6-phosphofructokinase (Trypanosoma brucei brucei) (UniProt O15648); experiment: qHTS Assay to Find Inhibitors of T. brucei phosphofructokinase; also: nearly all actives have a fitted effect of over 60% in size; conditions: T. brucei PFK, ADP-Glo luminescence; series mostly up to 57.5 µM; activity, negative = inhibition: at the top concentration
Sequence (O15648 whole entry, looked up): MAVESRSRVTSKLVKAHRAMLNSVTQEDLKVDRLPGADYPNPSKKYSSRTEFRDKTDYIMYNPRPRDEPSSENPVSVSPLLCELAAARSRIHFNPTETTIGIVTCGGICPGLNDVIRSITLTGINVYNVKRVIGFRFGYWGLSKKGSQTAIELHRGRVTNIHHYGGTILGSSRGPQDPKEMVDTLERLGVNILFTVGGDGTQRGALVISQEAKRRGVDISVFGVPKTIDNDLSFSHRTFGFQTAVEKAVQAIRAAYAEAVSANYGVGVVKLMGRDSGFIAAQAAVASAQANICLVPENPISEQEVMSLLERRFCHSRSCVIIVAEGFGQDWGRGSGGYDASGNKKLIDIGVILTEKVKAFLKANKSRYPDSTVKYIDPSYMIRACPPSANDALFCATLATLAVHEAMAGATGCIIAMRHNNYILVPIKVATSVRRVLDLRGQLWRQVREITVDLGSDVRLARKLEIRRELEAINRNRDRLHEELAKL
Source text: NIH Molecular Libraries Probe Production Network [MLPCN] NIH Chemical Genomics Center [NCGC] Grant: 1 R03 MH092153-01 PI Name: Malcolm Walkinshaw, University of Edinburgh NCGC Assay Overview: Various species of the protozoan family Trypanosomatidae are responsible for a range of serious human diseases in tropical and subtropical areas of the world. […] Many of the disorders caused by trypanosomatids are fatal if left untreated, but most currently used drugs are inefficient and toxic. […] Oxidative metabolism involving the mitochondrial tricarboxylic acid cycle and oxidative phosphorylation are repressed in these parasites, and recent RNA interference (RNAi) experiments have shown that even partial depletion of certain individual glycolytic enzymes can lead to the death of cultured parasites. One such glycolytic enzyme, phosphofructokinase (PFK), catalyzes the formation of fructose-1,6-bisphosphate (F1,6BP) and ADP from fructose-6-phosphate (F6P) and ATP, and in many metabolic circumstances makes an important contribution to the control of flux through the glycolytic pathway. As a specific glycolytic target, PFK is particularly attractive as it catalyzes the first irreversible step in glycolysis, and structural and kinetic studies have shown very substantial and essential differences from corresponding host enzymes, allowing for the discovery of parasite-selective inhibitors. The goal of this screen is to find small-molecule inhibitors of T. brucei PFK using a biochemical assay that measures PFK activity as a function of ADP production. A luminescence-based assay for T. brucei PFK activity has been developed which uses luciferase to detect production of ADP. Traditional luciferase-based nucleotide detection reagents rely on ATP production as a direct substrate for the luciferase reaction; however, PFK catalyzes the transfer of a phosphate from ATP to F6P, resulting in the net depletion of ATP. To directly measure the ADP product of the PFK reaction, we used the ADP-Glo detection kit (Promega), which utilizes two separate reactions to 1) deplete all remaining uncatalyzed ATP and 2) convert all remaining ADP to ATP, which is then detected through a traditional luciferase-coupled reaction. Compounds were screened as a concentration-titration series that ranged from 57 uM to 0.7 nM.
NCGC Assay Protocol Summary: NCGC Assay Protocol Summary: Substrate buffer was dispensed into white, solid 1536-well plates at 3uL/well in 0.1M triethanolamine (TEA) buffer, pH 8.0, containing final concentrations of 5 mM MgCl2, 0.01% Tween20, 0.5 mM fructose-6-phosphate (F6P) and 0.1mM ATP. Then, 23 nL of compounds or DMSO were delivered to each well using a pin tool. One uL T. brucei PFK (0.1M TEA, 0.01% Tween20, 0.1% bovine serum albumin (BSA) and 1.25nM PFK, final concentrations) was then dispensed, and plates were incubated at room temperature for 45 min. The luminescent detection reagent, ADP-Glo (Promega), was then added in two steps: the first reagent, ADP-Glo (which converts remaining uncatalyzed ATP), was added at 2.5uL/well and incubated for ten minutes at room temperature, and the second component, Kinase Detection reagent (which converts ADP to ATP as a substrate for luciferase-based luminescence), was added immediately after at 5uL/well, followed by one final ten minute room temperature incubation. The plates were measured on a ViewLux plate reader for luminescent signal using a clear filter with a one second exposure. The %Activity was determined from the corrected luminescence values. As no specific T. brucei PFK inhibitors have been identified in the literature, 1x (1.25nM) and 0x PFK enzyme controls (untreated) were included to normalize %Activity of identified inhibitors; 0x enzyme values corresponded to 100%Activity (full inhibition), while 1x PFK enzyme values were used to normalize 0%Activity (no inhibition). Concentration-response curves were fitted to the signals arising from the resulting luminescence. […]
Potency is read from the fitted curve at half-maximal effect.

Row | Compound | Potency | activity, negative = inhibition [%]
1 | OC(Cn1c2ccccc2c2ccccc21)C[n+]1ccccc1 (stereo not given) |  | -2.56
2 | COc1ccc(CCn2c(O)c(C=NCCCn3ccnc3)c(=O)[nH]c2=O)cc1OC |  | 7.53
3 | CCCCCCN=C(CC)c1c(O)n(CCCC)c(=O)[nH]c1=O |  | -1.16
4 | CCOP(=S)(OCC)C(O)CCCCCn1c(=O)c(F)cn(C2CCCO2)c1=O (stereo not given) |  | -1.99
5 | Cn1nnnc1NCc1ccc(Cl)c(Cl)c1 | 10.7 µM (active) | 
6 | O=C1/C(=C\c2ccc3c(c2)OCO3)N2CCC1CC2 |  | -7.68
7 | CC(Cc1cccs1)NCc1ccc(Cl)cc1 (stereo not given) |  | -2.43
8 | CCOC(=O)C1SC2(C(F)(F)C(F)F)CC1(O)c1c(c(OC)c3occc3c1OC)O2 (stereo not given) |  | 0.275
9 | Cc1ccc(-n2c(-c3ccc([N+](=O)[O-])cc3)nc3ccccc3c2=O)cc1 |  | 6.06
10 | O=C(Cc1ccc([N+](=O)[O-])cc1)N/N=C/c1ccco1 | 19 µM (active) | 
